A selection: hits, their analogues and other compounds. The true share with any hit is near 8.7%.
VACV Venus inh = inhibitors of vaccinia virus (Venus reporter); Potency, µM (top dose mostly 36.5 µM), inactives show top-dose activity change, negative = inhibition, usual class: inhibitors; Vaccinia virus Venus reporter expression, fluorescence; 0.46% of 330,000 active; AID 720580; calls by dose curve; tested in A549 cells; note: nearly all actives have a fitted effect of over 30% in size
VACV mCherry inh = vaccinia inhibition (mCherry reporter); Vaccinia virus mCherry reporter infection, fluorescence; Potency, µM (top dose mostly 36.5 µM), for the others: at the top dose activity change, negative = inhibition, usual class: inhibitors; 0.63% of 310,000 active; AID 720579; calls by dose curve; tested in A549 cells; note: nearly all actives have a fitted effect of over 35% in size
Pf growth 96h = P. falciparum growth inhibition at 96 hours. P. falciparum luciferase reporter growth, 96 h. Potency, µM (doses to about 28.7 µM), without a hit: at the top dose activity change, negative = inhibition, most hits filed as inhibitors. 6.9% of 320,000 active. AID 504834
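Parasite growth measured via integrated firefly luciferase reporter in P. falciparum. Infected erythrocytes at 2% hematocrit, 0.05% parasitemia final were treated 96 hours at 37 C under 5% CO2, and luminescence was read.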
Pf growth 48h = inhibits P. falciparum growth in the first generation, 48 h; Potency, µM (titrated, usually from 28.7 µM), without a hit: top-dose activity change, negative = inhibition, actives largely listed as inhibitors; 5.9% of 310,000 active; AID 504832; P. falciparum luciferase growth in erythrocytes, 48 h
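A one-generation exposure of luciferase-tagged malaria parasites in RPMI 1640/Albumax erythrocyte culture, 37 C and 5% CO2. Inhibition is inferred from decreased luminescence after adding detection reagent.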
AMA1-RON2 inh = inhibitors of Plasmodium falciparum AMA1-RON2 interaction | AlphaScreen AMA1-biotinylated RON2 peptide binding | Potency, µM (highest dose often 58.2 µM), inactives show at the highest dose activity change, negative = inhibition, usual class: inhibitors | AID 720542 | 0.2% of 360,000 active;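 note: 0% = vehicle wells and -100% = peptide control; nearly all actives have a fitted effect of over 45% in size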
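AMA1 (3D7) with his tag at 25 nM final met compounds first, then biotinylated RON2 peptide at 25 nM; detection used donor plus acceptor beads, 10 µg/mL apiece, read by AlphaScreen after 30 min at room temperature.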
* hit, by the source's call; i = inactive; u = inconclusive; x = not tested or not shown; [ ] = another dose, or the depositor's remark. Unless noted, calls come from the whole dose curve; as a rule, active = well fitted curve in the direction sought with a large enough effect; inconclusive = small, poorly fitted or top-dose-only effect, or another doubt; inactive = no such curve, though single readings can be large; an effect the other way counts as inactive or inconclusive. Unless noted, % is set by controls: 0 for no effect and ±100 for the full control effect; potency is the fitted concentration of half-maximal effect.

SMILES	VACV Venus inh	VACV mCherry inh	Pf growth 96h	Pf growth 48h	AMA1-RON2 inh
C=CCn1nnnc1SCC(=O)Nc1ccc(OC)cc1	x	x	-36.7%	39.2%	-8.6%
Cc1nc(NC(=O)c2ccccc2)sc1C1(C)CC(c2c(Cl)cccc2Cl)=NO1 (centres undefined)	-29.8%	i	u	13.1µM*	27.3%
COc1ccc(S(=O)(=O)N2CCCCC2)cc1NC(=O)c1cnc(C)cn1	-2.3%	i	-12.0%	-12.4%	10.3%
CCCCCCCCCCCC(CC1OC(=O)C1CCCCCC)OC(=O)C(CC(C)C)NC=O (centres undefined)	x	x	1.51µM*	1.07µM*	x
COc1cccc(C(=O)Nc2cc(-c3ccccc3)nn2-c2ccccc2)c1	0.1%	-13.2%	x	x	x
CC(=O)OCc1nc2sc(C)c(C)c2c(=O)[nH]1	-20.0%	-13.1%	u	-18.5%	-8.6%
COc1ccc(NC(=O)COc2cccc3c2CCN(Cc2cccnc2)C3=O)cc1	-14.7%	-1.9%	u	u	-0.1%
Cc1c(C)n(Cc2ccc(F)cc2)c2ccc(C(=O)N3CCN(c4ccc(Cl)cc4)CC3)cc12	-10.2%	-16.7%	x	x	x
CCN(CC)CCSc1nnc2c3ccccc3n(Cc3ccccc3)c2n1	x	x	u	5.22µM*	0.0%
N=C(N)S/C=C\C(=O)O	-12.9%	-11.4%	x	x	x
NCCC(O)(P(=O)(O)O)P(=O)(O)O	x	x	27.3%	3.0%	x
COC(=O)CCC(=O)OC1(C)C(=O)C=C2C=C(C3CC3)N(Cc3ccccc3)C=C2C1=O (centres undefined)	-5.3%	0.8%	u	u	4.4%
CCOC(=O)c1ccc(NC(=O)CSc2nnc(CNc3ccc(OC)cc3)n2C)cc1	-4.8%	-8.6%	2.2%[5.75 µM]	6.57µM*	0.4%
CCOc1cc(C(=O)Nc2ccc3c(c2)n(C)c(=O)c(=O)n3C)cc(OCC)c1OCC	-5.1%	-7.4%	x	x	x
Cc1cc2[nH]c(=O)c(=O)[nH]c2cc1S(=O)(=O)NC1CCCCC1C (centres undefined)	x	x	4.65µM*	-1.3%	6.2%
Cc1ccc(NC(=O)CC(C)S(=O)(=O)c2ccc3c(c2)NC(=O)CO3)c(Cl)c1 (centres undefined)	-9.2%	-16.0%	42.2%	-3.7%	-5.3%
Cc1ccc(C(=O)N2CCN(c3ccc([N+](=O)[O-])c(NCc4ccco4)c3)CC2)cc1	u	x	4.65µM*	u	-28.6%
Cc1ccc(NC2=CC(=O)CC(C)(C)C2)cc1F	x	x	-18.3%	4.4%	-1.4%
COC(=O)c1c(NC(=O)c2ccccc2)sc2c1CC(C)(C)NC2(C)C	0.0%	17.1%	50.1%	48.6%	3.6%
CCOCCCNC(=O)C(c1ccccc1)N(Cc1ccc2c(c1)OCO2)C(=O)c1ccc(NC(C)=O)cc1 (centres undefined)	-11.2%	-6.4%	x	x	x
CCOC(=O)c1cccc(NC(=O)c2ccc3nc(CCc4ccccc4)oc3c2)c1	-1.2%	2.2%	x	x	x
O=C(NCC(c1cccs1)N1CCOCC1)C1CCN(S(=O)(=O)c2cccc(C(F)(F)F)c2)CC1 (centres undefined)	u	u	10.4µM*	u	-15.2%
CCOc1ccc(NC(=O)COc2cccc3c2CCN(Cc2cccnc2)C3=O)cc1	-19.7%	-29.3%	u	11.7µM*	-11.0%
COc1ccc(/C=N/NC(=O)NC23CC4CC(CC(C4)C2)C3)c(OC)c1	-10.0%	-16.2%	u	8.28µM*	0.3%
CCC(=O)c1cc2c(cc1NC(=O)C(C)C)OCCO2	9.7%	x	2.33µM*	-2.4%	7.5%
SMILES	VACV Venus inh	VACV mCherry inh	Pf growth 96h	Pf growth 48h	AMA1-RON2 inh
N#C/C(=C\c1c(Cl)cccc1Cl)c1nc2ccccc2[nH]1	-23.0%	-25.9%	8.28µM*	8.28µM*	20.7%
CSc1nc(Oc2ccccc2)c2sccc2n1	-16.3%	i	-7.1%	-0.5%	45.5%
Cc1cccc(Cn2c(N(C)Cc3ccccc3)nc3c2c(=O)[nH]c(=O)n3C)c1	u	-8.6%	13.1µM*	11.7µM*	-18.0%
Cc1noc(C)c1COc1cccc(C(=O)N2CCN(C/C=C/c3ccccc3)CC2)c1	-29.3%	-25.5%	x	10.4µM*	-12.4%
Cc1cc(C)c(C)c(S(=O)(=O)N2CCC(C(=O)N3CCCC3)CC2)c1C	x	x	11.7µM*	11.7µM*	-2.1%
O=[N+]([O-])c1ccc(N2CCN(C(=S)Nc3cccc(F)c3)CC2)cc1	x	x	-14.4%	3.29µM*	-11.7%
Cc1c(C(=O)NC2CCCc3ccccc32)oc2ccc(S(=O)(=O)N3CCCCC3)cc12 (centres undefined)	-12.8%	-9.9%	1.85µM*	u	-10.1%
CCN(CC)S(=O)(=O)c1ccc(/C=C/C(=O)Nc2ccc(Br)cc2F)cc1	-27.6%	-12.8%	5.22µM*	11.7µM*	3.5%
CCOC(=O)C(C)N1C(=O)S/C(=C/c2cc(C)n(-c3ccncc3)c2C)C1=O (centres undefined)	u	u	13.1µM*	u	-21.7%
COCCNC(=O)CCc1nnc2ccc(N3CCC(C)CC3)nn12	x	x	18.4%	4.9%	-6.0%
Cc1ccc(S(=O)(=O)N2CCCN(S(=O)(=O)c3ccc4ccccc4c3)CC2)cc1	-9.7%	-14.9%	10.4µM*	u	-6.5%
O=C(CCn1cnnn1)NC1CCCN(Cc2ccccc2F)C1 (centres undefined)	-16.2%	i	13.1µM*	10.0%	-8.7%
Cc1ccc(NC(=O)N2CCN(Cc3nc4ccc(C)cc4o3)CC2)cc1	-19.5%	-18.0%	x	x	x
c1ccc2c(CN3CCN(C4CCCCC4)CC3)c[nH]c2c1	-10.5%	x	11.7µM*	6.57µM*	4.4%
Cc1ccccc1OCC(=O)Nc1ccc(OCc2cc(=O)n3ccsc3n2)cc1	-22.5%	-14.0%	x	x	x
CCOC(=O)c1cccc(NC(=O)c2cc(S(=O)(=O)N3CCCC3)cn2C)c1	-6.5%	-7.1%	x	x	x
COc1ccc2[nH]c(C)cc2c1	-7.0%	-12.3%	x	x	x
COc1cc(CNCCN2CCOCC2)ccc1OCc1cccc(Cl)c1	-21.8%	x	11.7µM*	x	-4.0%
O=C(Nc1c2c(nc3ccccc13)CCCC2)c1ccccc1Cl	9.4%	-1.3%	-17.8%	18.1%	-15.6%
COC(=O)CC1C(=O)NCCN1C(=O)c1ccc2oc(C(C)C)nc2c1 (centres undefined)	-12.6%[7.34 µM]	i[7.34 µM]	14.7µM*	7.0%	-12.9%
Cc1cc(C)c(C)c(S(=O)(=O)N2CCC(C(=O)N3CCN(c4ccc(F)cc4)CC3)CC2)c1C	-22.8%	-26.0%	x	x	u
CCCCCc1cc(=O)oc2c(C(CCN3CCCC3)c3cc(OC)c(OC)c(OC)c3)c(OC)cc(OC)c12 (centres undefined)	15.8µM*	14.1µM*	3.29µM*	2.62µM*	-7.9%
